High-throughput results from PubChem.
In the library only some 6.1% were active in any assay of this set; here they are far more common.
D1 ag: Allosteric Agonists of the Human D1 Dopamine Receptor: qHTS. actives 1% (n = 360,000). activation, % at 2 µM. HEK293 T-REx D1 cells, calcium flux, agonist mode. D(1A) dopamine receptor (Homo sapiens), P21728; in the data active means activation above about 30%; further: 0% is about no effect
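Agonism was scored from calcium flux recorded over 180 s (1 read/s) after pintool compound addition, following a 10-cycle baseline. Cells were inducible force-coupled HEK293 TREx D1, plated overnight at 30 C and loaded with no-wash calcium dye.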
D1 antagonist: Antagonist of Human D 1 Dopamine Receptor: qHTS; D(1A) dopamine receptor (Homo sapiens), P21728; HEK293 TREx D1 cells, calcium flux, dopamine EC80; hits give low values; activity change, negative = inhibition, % at 10 µM; actives 3.2% (n = 360,000); AID 504652, 2011; in the data active means activity change below about -30%; further: on the % scale 0 is the no-effect control and ±100 the full control effect
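Tetracycline-induced HEK293 T-REx cells with force-coupled D1 receptor were loaded with a no-wash calcium dye. Compound was added after a 10 s baseline and read kinetically for 180 s; EC80 dopamine was then added and calcium flux followed another 180 s.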
D1 PAM: Potentiators of Human D1 Dopamine Receptor: qHTS | D(1A) dopamine receptor (Homo sapiens), P21728 | HEK293 TREx D1 cells, calcium flux, dopamine EC20 potentiation | potentiation, % at 10 µM | actives 0.036% (n = 360,000) | AID 504651, 2011; in the data active means potentiation above about 30%; further: 0% is about no effect
D3 ag: qHTS of D3 Dopamine Receptor Agonist: qHTS | D(3) dopamine receptor (Homo sapiens), P35462 | D3R DiscoveRx beta-arrestin cells, luminescence, 90 min | max activation, % | actives 0.58% (n = 410,000) | AID 652048, 2013; in the data active means max activation above about 30%; further: 0% is about no effect
Target sequence (P35462 whole entry, looked up): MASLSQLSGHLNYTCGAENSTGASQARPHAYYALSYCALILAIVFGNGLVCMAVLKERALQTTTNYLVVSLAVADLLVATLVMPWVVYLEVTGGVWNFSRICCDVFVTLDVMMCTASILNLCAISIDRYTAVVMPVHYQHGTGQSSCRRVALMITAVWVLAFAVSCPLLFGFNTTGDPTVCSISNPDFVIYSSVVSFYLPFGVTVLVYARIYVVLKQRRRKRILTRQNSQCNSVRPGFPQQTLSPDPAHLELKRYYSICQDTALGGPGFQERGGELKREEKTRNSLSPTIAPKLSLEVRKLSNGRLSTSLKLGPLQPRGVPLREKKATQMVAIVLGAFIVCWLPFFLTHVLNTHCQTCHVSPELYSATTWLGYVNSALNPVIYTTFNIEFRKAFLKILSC
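Cells at 1500/well, incubated overnight, then treated with pinned compounds (dopamine as control) for 90 min at 37 degrees C. DiscoveRx reagent added for 30 - 60 minutes at room temperature; luminescence read.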
DRD3 antagonist: qHTS of D3 Dopamine Receptor Antagonist: qHTS. D(3) dopamine receptor (Homo sapiens), P35462. D3R cells, DiscoveRx beta-arrestin luminescence, antagonist mode; hits give low values. max response, negative = inhibition, %. actives 2.5% (n = 360,000). AID 652054, 2013; in the data active means max response below about -50%; further: on the % scale 0 is the no-effect control and ±100 the full control effect
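Cells expressing the human receptor were seeded at 1500 cells/well, incubated overnight at 37 degrees C in 5% CO2, then exposed to library compounds with dopamine controls for 90 minutes at 37 degrees C before luminescent detection.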
* = called active by the depositor; / = no result given; ! = not confirmed by another sample.

SMILES | D1 ag | D1 antagonist | D1 PAM | D3 ag | DRD3 antagonist
CCCc1cc(=O)n2[nH]c(NCc3c(F)cccc3Cl)nc2n1 | 0.5 | -30.2*! | -1.2 | -0.9 | -7.3
COc1ccc(-c2nc3sc(CCNC(=O)C(=O)Nc4cc(C)cc(C)c4)c(C)n3n2)cc1 | 0.5 | / | -3.1 | -23.2 | /
O=C(O)CCn1c2c(c3ccccc31)C[C@H](NS(=O)(=O)c1ccc(F)cc1)CC2 | / | / | / | -9.1 | /
CCOC(=O)C1(CCOc2ccccc2)CCN(Cc2ccc(OC)cc2)CC1 | / | / | / | -12.1 | -71.9*
COc1ccc(NC(=O)CCCN2C(=O)CN(C)C2=O)cc1Cl | 2.3 | -2.7 | -2.5 | 0.1 | 10.0
COc1cccc(-n2nnc3c(=O)n(C/C=C/c4ccccc4)cnc32)c1 | -0.2 | -41.3* | -10.5 | -2.4 | -13.7
O=c1ccc(OCCOc2ccccc2)nn1-c1ccccc1 | 3.1 | -3.0 | -5.4 | -0.6 | 10.7
Cn1c(C(=O)NCCN2CCOCC2)cc2sccc21 | 0.3 | 13.3 | 0.6 | -27.7 | -62.5*
CCOC(=O)C1(CC2CCCCO2)CCN(Cc2ccc(OC)cc2F)CC1 (centres undefined) | 2.1 | -3.4 | -0.3 | -12.2 | -66.8*
Cc1ccc(C2(C)NC(=O)N(CC(=O)N3CCN(S(=O)(=O)c4cccs4)CC3)C2=O)cc1 (centres undefined) | 1.2 | 10.1 | -4.5 | 0.7 | -53.4*
COc1ccc(C(=O)Nc2nc3ccccc3n2CCOc2ccc(Cl)cc2)cc1 | 4.1 | -10.7 | -3.0 | 2.0 | /
CC(C)C[C@H]1CN=C(Nc2ccccc2)N1CC1CCC(C)CC1 (some centres undefined) | 15.6 | 22.9 | -5.9 | -19.7 | 5.1
COc1ccc(C2CC(c3ccccc3OC(C)=O)=NN2C(C)=O)cc1 (centres undefined) | 3.3 | -8.8 | -4.8 | 3.3 | -13.5
Cc1ccc(NC(=O)NC(=O)N(C(C)C)S(=O)(=O)c2ccc(C)cc2)cc1 | 3.6 | -2.7 | -1.1 | 5.7 | -7.6
COc1ccc(N2CCN(CCCNC(=O)Nc3ccccc3Cl)CC2)cc1 | 11.6 | -5.9 | -4.3 | -16.7 | /
Cc1c(C)c2cccnc2c2ncccc12 | 3.8 | -7.1 | -6.3 | -21.1 | -103.0*
COc1ccc(CNCCNC(=O)c2nonc2N)cc1OC | -0.7 | 7.5 | -7.2 | -23.6 | -9.5
Cc1cccnc1C(c1ccc(F)cc1)N(C)C(=O)C1CCN(CCOc2ccc(Cl)cc2Cl)CC1 (centres undefined) | / | / | / | -3.5 | -73.6*
O=C(CSc1nccc(=O)[nH]1)Nc1ccc2c(c1)OCCO2 | 0.5 | -57.8* | -0.8 | -8.5 | 0.0
NC(=O)CC(NC(=O)c1ccccc1)c1ccc(N2CCC(Br)CC2)c([N+](=O)[O-])c1 (centres undefined) | 0.9 | -1.0 | -0.4 | 12.9 | 0.0
CCOC(=O)c1noc2nc(C)n(CC(=O)Nc3cccc(OC)c3)c(=O)c12 | -0.3 | 11.7 | -1.4 | -14.0 | /
NC(=O)COc1ccc(C(=O)NCC2(N3CCOCC3)CCCCC2)cc1 | 0.3 | -32.0* | 0.4 | -2.0 | 14.6
CC(C)NC(=O)CSc1nnc(C2CC2)n1-c1ccccc1 | 1.2 | -0.9 | -2.1 | 4.4 | -50.9*
O=C(c1ccc(Cl)cc1)N1CCCCC1CCN1CCOCC1 (centres undefined) | -0.6 | -4.5 | 5.0 | 4.9 | /
O=C(NCCc1cnccn1)C1CCC(=O)N(Cc2ccc(Cl)cc2)C1 (centres undefined) | 1.1 | 7.9 | 12.7 | -1.6 | -3.7
SMILES | D1 ag | D1 antagonist | D1 PAM | D3 ag | DRD3 antagonist
O=C(COC(=O)c1cc(-c2ccccc2)nc2ccccc12)Nc1ccc2c(c1)OCO2 | 2.2 | -41.9* | -3.0 | 0.7 | -6.6
O=c1[nH]c2ccc([N+](=O)[O-])cc2[nH]1 | / | / | / | -12.5 | 2.7
O=S(=O)(c1ccc2c(c1)OCCO2)N1CCN(Cc2ccc3c(c2)OCO3)CC1 | 4.4 | -23.9 | -6.2 | 2.2 | -50.4*
Cc1ccc(CNC(=O)c2cc(=O)c3ccccc3o2)cc1 | 16.3 | -35.4* | / | 17.4 | 10.1
COc1ccc2nc(N3CCCC3)c(C#N)cc2c1 | 40.9* | -12.3 | -7.3 | 1.7 | 24.0
CCCCN1C(=N)N([C@@H](CCC)CN2CCC[C@H]2CN2C(N)=NC[C@@H]2Cc2ccccc2)C[C@H]1Cc1ccccc1 | / | / | / | -47.8 | -79.5*
